CR mimetic SO: reduction of superoxide in aged yeast, primary screen, HTS | AID 2690, 2010 | superoxide response (% of plate mean), % at 10 µM | S. cerevisiae aged cells, superoxide DHE fluorescence; active compounds read low | 330,000 compounds, 0.18% hits;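 active means superoxide response under a set limit, about three screen SD below normal, cut at about 65% in these data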;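 further: yeast aged for seven days with compound at 30 °C before DHE staining; 100% = average MFI of all compound-treated wells on the plate with controls excluded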
NALP1 yeast inh: NALP1 inflammasome inhibitors in reconstituted yeast, colorimetric, S. cerevisiae, triplicate retest. S. cerevisiae NALP1/ASC/caspase-1 growth, X-gal OD620, 72 h. inhibition, % at 10 µM. 280,000 compounds, 0.61% hits; in the data active means inhibition mostly above about 24%, no sharp cut-off; inactive means mostly below about 32%
V-ATPase pHluor: regulators of yeast V-ATPase proton pumping, primary screen, pHLuorin cytosolic pH fluorescence | S. cerevisiae | response, % at 10 µM | 350,000 compounds, 0.37% hits | AID 504577, 2011; in the data active means response mostly above about 7.3%, no sharp cut-off; inactive means mostly below about 5.4%; further: actives read high
Rce1 inh: yeast Rce1p protease inhibitors, primary screen, biochemical, fluorescence, cell-free homogeneous. CAAX prenyl protease 2 (Saccharomyces cerevisiae (strain ATCC 204508 / S288c)), Q03530. AID 2563, 2010. calls only. 290,000 compounds, 0.27% hits. yeast membranes, quenched prenylated peptide cleavage fluorescence;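 active means fall in fluorescence gain of 50% or more versus controls, with final raw signal at or below 3038400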;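 further: plate controls were neutral control wells for no effect and wells lacking membranes for full effect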
NLRP3 yeast inh: NALP3 inflammasome inhibitors in reconstituted yeast, primary screen, luminescence, uHTS; Yeast reconstituted NLRP3/ASC/caspase-1, beta-gal luminescence, 24 h; AID 2825, 2010; inhibition, % at 10 µM; 330,000 compounds, 0.39% hits;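 active means inhibition of 50% or more; inactive means inhibition below 50%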;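 further: plate controls were induced DMSO wells for no effect and uninduced yeast grown without galactose for full effect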
PERK inh: block of dimerizer-induced PERK translation repression, primary screen, PERK inhibitor project, CHO PERK-DD cells, SEAP luminescence, HTS. Eukaryotic translation initiation factor 2-alpha kinase 3 (Homo sapiens), Q9NZJ5. inhibition, % at 5.6 µM. 220,000 compounds, 0.17% hits. CHO PERK-DD fusion, SEAP luminescence translation reporter. AID 1416, 2008;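 active means inhibition above the mean inhibition of all tested compounds plus 3 SD, set separately per screening campaign, cut at about 2.9% in these data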;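 further: PERK kinase domain activated by AP20187 dimerizer at 100 nM; 0% = DMSO with dimerizer and 100% = rapamycin at 8.4 µM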
CR mimetic CP: superoxide lowering in aged yeast cells, confirmation, cherry picked compounds; shares compounds with CR mimetic SO; S. cerevisiae aging, superoxide DHE fluorescence; active compounds read low; superoxide response (% of plate), % at 10 µM; 850 compounds, 1% hits;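 active means superoxide signal below 65% of the plate average of sample wells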;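 further: cells aged with compound for 7 days at 30 degrees C before staining; 100% equals mean DHE fluorescence of all compound wells on the plate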
DHE fluor count: DHE quenching or ROS scavenging interference in aged yeast, artefact control for yeast caloric restriction mimetic project, S. cerevisiae BY4741, flow cytometry | shares compounds with CR mimetic SO | DHE fluorescence; active compounds read low | fluorescence response, % at 10 µM | 850 tested, under 10 active | AID 435000, 2010;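 active means fluorescence response below 15%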;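 further: percent of the mean fluorescence averaged over all compound wells on the plate; lower means stronger quenching of DHE signal or ROS scavenging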
Starred values were filed as active, the others as inactive; i = inactive; x = no result given. Hits are enriched below; roughly 1.6% of the tested compounds scored in any of these assays.

SMILES	CR mimetic SO	NALP1 yeast inh	V-ATPase pHluor	Rce1 inh	NLRP3 yeast inh	PERK inh	CR mimetic CP	DHE fluor count
CCOC(=O)c1ccccc1N/C=C/C(=O)c1cccs1	63.4*	31.1	6.1	i	23.1	-0.1	110.0	90.5
Cc1ccc(S(=O)(=O)NN=C2CCCc3ccccc32)cc1	x	x	-2.7	x	x	x	x	x
O=C(Nc1ccc2ccccc2c1)c1ccc(Cl)cc1Cl	49.5*	12.3	-1.2	i	3.8	-0.8	94.9	100.0
Cc1ccc(C(=O)N2CCN(c3cccc(Cl)c3)CC2)cc1C	102.7	18.5	-4.1	i	-15.7	0.5	109.1	100.4
Cc1cccc(-n2ncc3c(N4CCCC4)ncnc32)c1	104.3	-82.2	1.4	i	36.2	-1.0	92.3	109.5
c1csc(-c2ccc3ccccc3n2)c1	94.4	17.8	-1.6	i	9.8	0.5	x	x
Fc1ccccc1Sc1ccccc1CNC1=NCCN1	90.3	42.4	1.8	i	14.1	0.4	x	x
C=CCOn1c(=O)c(-c2cccs2)[n+]([O-])c2ccccc21	61.7*	-4.0	2.9	i	-15.2	-0.4	92.3	110.3
Cc1cc(C)n2nc(C(=O)OCC(=O)NC3CCS(=O)(=O)C3)nc2n1 (stereo unspecified)	x	x	-1.4	x	x	x	x	x
COc1ccc([N+](=O)[O-])cc1N(CC(O)CN(C)C)S(=O)(=O)c1ccccc1 (stereo unspecified)	54.4*	-32.6	3.2	i	-4.9	0.8	105.4	111.2
O=C(O)Cn1c2ccccc2c2nc3ccccc3nc21	x	x	-0.9	x	x	x	x	x
COc1cccc(CN(C)C(=O)c2cccc(S(=O)(=O)Nc3cccc(C)c3)c2)c1OC	x	x	-0.4	x	x	x	x	x
Cc1cc(=O)n(CC(=O)O)c2ccccc12	92.1	3.7	-0.6	i	9.3	0.5	x	x
Clc1ccccc1-c1nc2ccccc2[nH]1	92.1	28.8	-2.4	i	48.1	0.7	x	x
Cc1cccc(-n2ncc3c(N4CCOCC4)ncnc32)c1	96.7	25.1	-1.4	i	39.3	0.3	100.0	91.1
CCOc1ccc2c(S(=O)(=O)O)cccc2c1[N+](=O)[O-]	x	x	1.2	x	x	x	x	x
CN(C)c1ccc(/C=C/c2ccc3ccccc3n2)cc1	117.5	15.8	-4.5	i	x	0.4	x	x
Nc1nc(N)c2cc(CNc3ccc(Cl)c(Cl)c3)ccc2n1	x	x	5.4	x	x	x	x	x
CCn1c2ccc(/C(C)=N\O)cc2c2cc(/C(C)=N\O)ccc21	91.4	-18.8	-0.2	i	8.9	-0.5	111.8	80.7
O=C1CC(N2CCN(C3CC(=O)N(CCc4ccccc4)C3=O)CC2)C(=O)N1CCc1ccccc1 (stereo unspecified)	104.7	x	1.0	i	-3.2	-1.0	x	x
Cc1cccc(NS(=O)(=O)c2cc(C(=O)N3CCN(C)CC3)ccc2C)c1	64.3*	2.9	-2.3	i	7.7	-0.2	109.9	104.0
CC(C)[C@H](NC(=O)OCc1ccccc1)C(=O)OCC(=O)c1ccccc1	96.4	x	2.1	x	12.0	x	x	x
CCOc1ccc(C(=O)N[C@H](C(=O)N2CCN(c3ncccn3)CC2)C(C)C)cc1	x	x	1.2	x	x	x	x	x
CN(C(=O)Nc1cccc(C(F)(F)F)c1)C1CCCCC1	53.8*	-1.7	-4.3	i	1.0	2.1	91.1	102.9
CCCCCN(C(=O)CCC(=O)OCc1ccccc1Cl)c1c(N)n(CCCC)c(=O)[nH]c1=O	59.9*	8.3	2.4	i	12.5	x	104.9	97.4
SMILES	CR mimetic SO	NALP1 yeast inh	V-ATPase pHluor	Rce1 inh	NLRP3 yeast inh	PERK inh	CR mimetic CP	DHE fluor count
O=S(=O)(c1ccc(Br)cc1F)N1CCCCC1CCO (stereo unspecified)	x	x	-2.4	x	x	x	x	x
CC(=O)Nc1ccc(S(=O)(=O)Nc2nc3nc(-c4ccccc4)cc(-c4ccccc4)n3n2)cc1	60.2*	4.3	0.0	i	27.9	x	96.0	94.3
Cc1ccc(Cl)cc1NS(=O)(=O)c1cn(C)nc1C	60.6*	6.2	1.6	i	16.6	x	101.6	96.6
O=[N+]([O-])c1cccc(CON=Cc2cc(Cl)ccc2O)c1	x	x	1.6	x	x	x	x	x
O=C(N/N=C/c1cccs1)c1ccc2ncccc2c1	87.4	-10.1	1.3	i	5.8	0.1	x	x
CCOC(=O)c1ccc(NC(=O)N2CCOCC2)cc1	89.1	6.2	1.3	i	-7.6	0.6	x	x
Cc1ccc(C)c(-n2c(-c3ccc(Br)cc3)csc2=NC(=O)c2ccccc2F)c1	52.9*	-2.1	-2.7	i	0.2	-0.4	106.1	90.5
CCCN1CCN(C(=O)c2ccc(CS(=O)c3ccc(F)cc3)o2)CC1 (stereo unspecified)	98.5	-27.4	9.6	i	10.5	x	x	x
CCN(CC)CC(O)Cn1c2ccccc2c2ccccc21 (stereo unspecified)	86.5	-1.7	2.4	i	12.3	-1.4	112.4	90.0
CC(C)Cn1cc(C(=O)NCc2cccs2)c2c3ccccc3n(C)c2c1=O	62.3*	-0.7	-5.5	i	14.7	0.7	124.5	119.2
C=CCNC(=O)C1CC(=O)N(c2ccc(OCC(=O)Nc3ccc(CC)cc3)cc2)C1 (stereo unspecified)	57.8*	1.6	-0.4	i	10.9	x	112.0	110.7
O=C(c1ccccc1)N1CCN(c2ccccc2)CC1	x	x	1.7	x	x	x	x	x
Cc1ccsc1CNS(=O)(=O)c1ccc(F)cc1	60.1*	18.6	-0.3	i	5.0	x	88.3	91.5
CC(=O)OC1(C(C)=O)CCC2C3CC4OC45CC(O)CCC5(C)C3CCC21C (stereo unspecified)	x	x	-3.0	x	x	x	120.7	115.5
C=CCOc1ccccc1CN1CCC(Oc2ccc(C(=O)N3CCCC3)cc2)CC1	64.8*	9.9	-4.8	i	10.5	x	116.8	111.2
CCN(CC)c1ccc(/C=C/c2cc(-c3ccccc3)c3ccccc3n2)cc1	54.5*	-13.1	-84.4	i	x	-0.1	90.9	100.7
Cc1noc(NS(=O)(=O)c2ccc(N/C=C/C(=O)c3ccc4c(c3)OCO4)cc2)c1C	64.8*	0.5	0.4	i	8.8	-0.6	103.4	123.2
CCOC(=O)c1c(C)nc2ccc(Cl)cc2c1-c1ccccc1	62.2*	14.9	2.7	i	-1.2	0.0	94.8	102.4
C[C@H](CO)N1C[C@H](C)[C@H](CN(C)C(=O)NC2CCCCC2)Oc2ncc(Br)cc2C1=O	x	x	0.1	x	x	x	x	x
OC(CN1CCOCC1)Cn1c2ccccc2c2ccccc21 (stereo unspecified)	43.8*	11.7	4.9	i	7.0	x	97.0	105.3
